Assay outcomes (PubChem)
TRHR PAM: TRH receptor (human) allosteric enhancement. P34981. TRHR cells, fluo-8 calcium fluorescence, EC20 TRH enhancement. enhancement, % at 2 µM. actives 0.66% (n = 360,000). AID 493056; in the data active = enhancement above about 30%; note: 0% is about no effect
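Enhancer read-out: after compound pinning and an initial kinetic agonist-mode read, an EC20 of TRH (10 nM final) was injected and fluo-8 calcium signal (Ex 480/Em 530) followed at 1 s/cycle for 100 cycles in TRHR-expressing cells.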
D1 ag: human D1 receptor agonism | P21728 | HEK293 T-REx D1 cells, calcium flux, agonist mode | activation, % at 2 µM | actives 1% (n = 360,000) | AID 504660; note: 0% is about no effect
Target sequence (P21728 whole entry, looked up): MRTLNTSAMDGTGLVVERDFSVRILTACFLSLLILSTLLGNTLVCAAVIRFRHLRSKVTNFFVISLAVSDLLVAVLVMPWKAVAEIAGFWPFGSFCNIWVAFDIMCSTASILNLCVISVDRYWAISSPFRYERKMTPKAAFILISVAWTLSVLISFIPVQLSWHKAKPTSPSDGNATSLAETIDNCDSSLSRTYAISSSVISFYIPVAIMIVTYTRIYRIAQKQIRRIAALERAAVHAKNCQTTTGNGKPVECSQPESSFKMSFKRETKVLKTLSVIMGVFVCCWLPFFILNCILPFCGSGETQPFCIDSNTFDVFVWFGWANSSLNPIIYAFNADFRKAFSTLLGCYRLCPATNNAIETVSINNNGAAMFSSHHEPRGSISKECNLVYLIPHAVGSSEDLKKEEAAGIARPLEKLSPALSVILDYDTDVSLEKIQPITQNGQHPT
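Agonism was scored from calcium flux recorded over 180 s (1 read/s) after pintool compound addition, following a 10-cycle baseline. Cells were inducible force-coupled HEK293 TREx D1, plated overnight at 30 C and loaded with no-wash calcium dye.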
D1 PAM: enhances dopamine response at the human D1 receptor. HEK293 TREx D1 cells, calcium flux, dopamine EC20 potentiation. potentiation, % at 10 µM. actives 0.036% (n = 360,000). P21728. AID 504651; in the data active = potentiation above about 30%; note: 0% is about no effect
TRHR ag: activates the human TRH receptor; P34981; TRHR cells, calcium flux fluo-8, FDSS agonist mode; activation, % at 2 µM; actives 0.18% (n = 360,000); AID 493084; note: 0% is about no effect
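TRHR-expressing cells loaded with fluo-8 calcium dye; 23 nL library compound pin-transferred, kinetic FDSS fluorescence (Ex 480/Em 530) recorded about 180 s for agonist-induced calcium release, before a 10 nM TRH EC20 addition for potentiator mode.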
D1 antag: human D1 dopamine receptor antagonism; HEK293 TREx D1 cells, calcium flux, dopamine EC80; hits give low values; activity change, negative = inhibition, % at 10 µM; actives 3.2% (n = 360,000); in the data active = activity change below about -30%; note: % is set by controls: 0 for no effect and ±100 for the full control effect
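Kinetic fluorescence of a calcium dye serves as the read-out. D1-expressing Hek293 Trex cells, induced overnight at 30 C, are exposed to compound for 180 s before an EC80 dopamine addition, then read 180 s further.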
The depositor's hits bear a star; ! = not active in a repeat. Most compounds without a hit are left out; they make up all but 4.6% or so of the library. Cut-off read from the data, not from the text of the source, unless noted: active = activation above about 30%; inactive = the rest.

SMILES	TRHR PAM	D1 ag	D1 PAM	TRHR ag	D1 antag
CCC(=O)c1ccc(OCc2ccc(C(=O)OC)cc2)cc1	-4	16	-4	0	-23
CCOC(=O)c1cnn(-c2cccc(F)c2)c1C1CCNCC1	9	9	0	-2	7
Cc1ccc(NC(=O)COc2cccc(-n3cnnn3)c2)cc1[N+](=O)[O-]	10	23	-4	-2	-45*
C/C(=N\NC(=O)c1nnn(-c2nonc2N)c1-c1ccccc1)c1ccco1	23	66*	3	14	34
Cc1ccccc1CNC(=O)Nc1ccc2c(c1)N(C)C(=O)c1ccccc1S2	1	1	-3	0	-38*
Cc1ccccc1C(=O)Nc1ccc(C(=O)OCc2cc(=O)n3c4c(sc3n2)CCCC4)cc1	-2	0	-1	1	6
Fc1ccc(OCc2nc(-c3ccc(Br)o3)no2)c(F)c1	-4	5	-3	-1	3
Cn1c(C(N)=O)cnc1Sc1ncc(C(F)(F)F)cc1Cl	0	5	-6	0	-47*
CS(=O)(=O)Nc1ccccc1C(=O)Nc1cccc(Cl)c1	-2	38*	-1	3	-33*
COc1ccc(-n2nc(C(=O)N(C)c3cccc(C(F)(F)F)c3)c3c4ccccc4n(C)c3c2=O)cc1	0	4	1	1	-22
Cc1cc(Br)ccc1NC(=O)CNC(=O)c1ccc(-n2cncn2)c([N+](=O)[O-])c1	12	-1	-5	0	-8
Cc1cc2oc(C(=O)Nc3ccc(S(N)(=O)=O)cc3)cc(=O)c2cc1C	20	0	-2	0	-58*
CC(C)(C)OC(=O)N1CCC(c2c(C(=O)NCc3cccc(Cl)c3)cnn2-c2ccc(F)cc2)CC1	2	2	-9	2	-43*
C=CCC(Nc1ccccc1)c1ccc(OC)c(OC)c1 (stereo unspecified)	0	0	-3	0	-40*
CCOc1ccc(C(=O)NCCN2CCCCC2)c(OCC)c1	0	4	-4	0	-19
C/C(=N\NC(=O)c1cc2ccccc2cc1O)c1ccc(C)o1	2	4	1	1	-7
Cc1ccnc2nc(C(=O)OCCOc3ccc(Cl)cc3)nn12	3	7	-4	0	-37*
CC1CCN(c2nc(-c3cccnc3)nc3scc(-c4ccccc4)c23)CC1	41*	1	-4	0	0
CCC(=O)N1CCc2cc(S(=O)(=O)NC(C(=O)NCc3ccc(OC)cc3)C(C)C)ccc21 (stereo unspecified)	16	-1	2	0	23
CC1Sc2ccc(S(=O)(=O)N3CCC(C(=O)NCCc4ccccc4)CC3)cc2NC1=O (stereo unspecified)	-4	8	-4	0	-7
COc1ccccc1N1CCN(S(=O)(=O)c2ccc3c(c2)n(C)c(=O)n3C)CC1	-4	2	-4	-2	-47*
Cc1ccc(NC(=O)Cc2ccc(-n3c(C)nc4cccnc43)cc2)c(Cl)c1	-1	8	2	-1	-16
Cc1ccc(NC(=O)c2cc(S(=O)(=O)NC3CCCCC3)ccc2F)cc1Cl	-1	0	-1	1	-9
COc1ccc(C(=O)C[n+]2cccc(Br)c2)cc1	7	2	-4	0	-16
CCNC(=S)NNC(=O)c1cc(CC(C)C)nc2ccccc12	-5	2	-1	0	-46*
SMILES	TRHR PAM	D1 ag	D1 PAM	TRHR ag	D1 antag
CC(=O)Nc1ccc(S(=O)(=O)N2CCC(C(=O)NCCC(=O)Nc3nccs3)CC2)cc1	3	2	-4	0	-5
O=C(Nc1nc2c(F)cc(F)cc2s1)c1ccc(S(=O)(=O)N2CCc3ccccc32)cc1	2	4	-2	1	-7
Cc1ccc(S(=O)(=O)c2nnn(-c3cccc(F)c3)c2N)cc1	-3	10	-1	0	-33*
COc1cc(/C=C/c2nc3cc(Cl)ccc3c(=O)n2-c2ccc(C)cc2C)cc(OC)c1OC	-3	-1	-1	0	-44*
O=C(/C=C/c1cccc2ccccc12)c1ccncc1	6	2	-3	2	2
Cc1ccc(S(=O)(=O)c2nnn3c2nc(N2CCC(C(N)=O)CC2)c2cc(Cl)ccc23)cc1C	-4	2	-6	0	-33*
Cc1ccccc1OCCCCCNCCO	5	4	-3	1	-6
Cc1ccccc1CCNC(=O)C1CCCN(c2cnccn2)C1 (stereo unspecified)	-6	-1	0	0	4
Cc1ccc(/C=C/C(=O)N2CCC(Cc3ccccc3)CC2)cc1	6	10	-9	1	-33*
CCCc1[nH]c(=O)c(C#N)c2c1COC(C)(C)C2	2	3	-3	0	8
COc1cccc(-c2nc(SCC(=O)NCC3CCCO3)c(-c3ccc(C)cc3)[nH]2)c1 (stereo unspecified)	0	-1	-1	2	12
Cc1nc(NCCCn2ccnc2)c2ccccc2n1	-8	1	-9	0	-1
COc1ccc(NC(=O)C2CCCN(S(=O)(=O)c3ccc4[nH]c(=O)ccc4c3)C2)cc1OC (stereo unspecified)	39*!	2	0	0	-7
O=S1(=O)CCN(C(CO)c2ccccc2)CC1 (stereo unspecified)	2	3	-3	1	-21
CCn1c(Cc2ccc(OC)cc2)nnc1SCC(=O)Nc1nc2ccccc2s1	-7	4	-8	0	-31*
CN(C)CCNC(=O)C1CCN(c2nc3ccccc3[nH]2)CC1	4	2	-1	1	-1
Cc1cc(C)n(CCCN2CCC(C(=O)Nc3cccc(-c4cccc(F)c4)c3)CC2)n1	-3	34*	-8	1	-58*
O=c1c2ccccc2nc(-c2ccco2)n1CCc1ccc(O)cc1	-4	3	-7	0	-41*
c1ccc(-c2ccccc2OCCN2CCCC2)cc1	3	7	-12	1	-19
CC(=O)c1ccc(N2CCN(C(=S)Nc3cccc(F)c3)CC2)cc1	0	12	-3	0	-40*
Cc1ccc(OCC(=O)NCC2(N3CCOCC3)CCCCC2)cc1C	-10	3	-1	-2	-11
CN(C(=O)CSc1nc2ccc(NC(=O)c3ccccc3)cc2s1)c1ccccc1	-8	-2	0	-1	-2
O=C(O)CCCN1C(=O)/C(=C\c2ccc(-c3nc4ccccc4s3)o2)SC1=S	-5	35*	6	7	80
